# In the supplement of paper PMC4022240:
# ± gives the standard deviation.
# T1: HaloTag-ATRX ADD domain (163-292)
# T1 chain: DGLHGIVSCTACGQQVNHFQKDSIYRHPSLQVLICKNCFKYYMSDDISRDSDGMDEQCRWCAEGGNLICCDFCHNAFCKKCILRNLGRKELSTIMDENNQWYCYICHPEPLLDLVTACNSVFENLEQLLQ
# What was measured:
# Assay in all cases: peptide microarray binding signal (635 nm), min-max normalized on array (fraction of array maximum); higher = stronger binding
# [1] = target: T1, HaloTag-ATRX ADD domain (163-292)
# Method in brief: (§1)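 Arrays carried histone 13-mer peptide–cellulose conjugates printed in triplicate on nitrocellulose alongside a Cy3 tracer. After overnight blocking at 4°C, they were incubated for 1 h at 4°C with biotin-labelled HaloTag reader fusions (10 nM to 1 μM) plus streptavidin-Alexa Fluor 647, or with rabbit histone antibodies (1:10,000 to 1:2,000) plus anti-rabbit Alexa 647. Scanning on an Axon GenePix 4000B used 635 nm for signal and 532 nm for misprints. The binding signal reported is each triplicate's mean spot intensity after per-library min-max scaling.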
# [2] = target: HaloTag-ING2 PHD (mouse Ing2 200-280)
# Method in brief: as §1
# [3] = target: anti-H3K4me3 antibody ab8580
# Method in brief: as §1
# [4] = target: anti-H3K9me3 antibody ab8898
# Method in brief: as §1
# [5] = peptide region: H4 8-19, peptide modifications: H4R17me1, binder concentration: 1:2,000 dilution
# [6] = peptide region: H4 8-19, peptide modifications: H4R17me1, binder concentration: 1:10,000 dilution
# [7] = peptide region: H4 16-28, peptide modifications: H4K20me3, binder concentration: 1:2,000 dilution
# [8] = peptide region: H4 8-19, peptide modifications: H4K16ac H4R17me2s, binder concentration: 1:2,000 dilution
# [9] = peptide region: H4 8-19, peptide modifications: H4K16ac H4R17me2a, binder concentration: 1:2,000 dilution
# [10] = peptide region: H4 16-28, peptide modifications: H4R19cit H4K20me1, binder concentration: 1:2,000 dilution
# [11] = peptide region: H4 16-28, peptide modifications: H4R19cit H4K20me1, binder concentration: 1:10,000 dilution
# [12] = peptide region: H4 16-28, binder concentration: 1:2,000 dilution
# [13] = peptide region: H4 8-19, peptide modifications: H4R17me2s, binder concentration: 1:2,000 dilution
# [14] = peptide region: H4 8-19, peptide modifications: H4R17me2s, binder concentration: 1:10,000 dilution
# [15] = peptide region: H4 8-19, peptide modifications: H4K12ac, binder concentration: 1:2,000 dilution
# [16] = peptide region: H4 8-19, peptide modifications: H4K12ac, binder concentration: 1:10,000 dilution
# [17] = peptide region: H4 8-19, peptide modifications: H4K12ac H4K16ac, binder concentration: 1:2,000 dilution
# [18] = peptide region: H4 8-19, peptide modifications: H4K12ac H4K16ac, binder concentration: 1:10,000 dilution
# [19] = peptide region: H4 8-19, peptide modifications: H4K16ac H4R17cit, binder concentration: 1:2,000 dilution
# [20] = peptide region: H4 16-28, peptide modifications: H4K20me2, binder concentration: 1:2,000 dilution
# [21] = peptide region: H4 16-28, peptide modifications: H4R19cit H4K20me3, binder concentration: 1:2,000 dilution
# [22] = peptide region: H4 16-28, peptide modifications: H4R19cit H4K20me3, binder concentration: 1:10,000 dilution
# [23] = peptide region: H4 16-28, peptide modifications: H4R19cit, binder concentration: 1:2,000 dilution
binder,measurement,setting,value
KGLGKGGAKRHRK [H4 8-19 K G L G K G G A K Rme H R K],peptide microarray binding signal,"[1]; peptide region: H4 8-19, peptide modifications: H4R17me1, binder concentration: 50 nM",0.00987 ± 0.0027
same,peptide microarray binding signal,"[1]; peptide region: H4 8-19, peptide modifications: H4R17me1, binder concentration: 500 nM",0.016 ± 0.0014
same,peptide microarray binding signal,"[2]; peptide region: H4 8-19, peptide modifications: H4R17me1, binder concentration: 10 nM",0.00352 ± 6.8e-05
same,peptide microarray binding signal,"[2]; peptide region: H4 8-19, peptide modifications: H4R17me1, binder concentration: 100 nM",0.00865 ± 0.00034
same,peptide microarray binding signal,[3]; [5],0.00119 ± 0.0002
same,peptide microarray binding signal,[3]; [6],0.00148 ± 8e-05
same,peptide microarray binding signal,[4]; [5],0.00112 ± 4.3e-05
same,peptide microarray binding signal,[4]; [6],0.00138 ± 1.4e-05
KRHRKVLRDNIQG [H4 16-28 K R H R Kme3 V L R D N I Q G],peptide microarray binding signal,"[1]; peptide region: H4 16-28, peptide modifications: H4K20me3, binder concentration: 500 nM",0.000667 ± 3.7e-05
same,peptide microarray binding signal,"[2]; peptide region: H4 16-28, peptide modifications: H4K20me3, binder concentration: 100 nM",7.09e-05 ± 1.5e-06
same,peptide microarray binding signal,[3]; [7],0.000982 ± 0.00023
same,peptide microarray binding signal,[4]; [7],1.51e-05 ± 1.7e-07
KGLGKGGAKRHRK [H4 8-19 K G L G K G G A Kac Rme2s H R K],peptide microarray binding signal,"[1]; peptide region: H4 8-19, peptide modifications: H4K16ac H4R17me2s, binder concentration: 500 nM",0.000286 ± 1.8e-05
same,peptide microarray binding signal,"[2]; peptide region: H4 8-19, peptide modifications: H4K16ac H4R17me2s, binder concentration: 100 nM",0.000283 ± 5.7e-06
same,peptide microarray binding signal,[3]; [8],5.66e-05
same,peptide microarray binding signal,[4]; [8],1.51e-05 ± 1.7e-07
KGLGKGGAKRHRK [H4 8-19 K G L G K G G A Kac Rme2a H R K],peptide microarray binding signal,"[1]; peptide region: H4 8-19, peptide modifications: H4K16ac H4R17me2a, binder concentration: 500 nM",0
same,peptide microarray binding signal,"[2]; peptide region: H4 8-19, peptide modifications: H4K16ac H4R17me2a, binder concentration: 100 nM",0.000283
same,peptide microarray binding signal,[3]; [9],1.89e-05 ± 2.2e-07
same,peptide microarray binding signal,[4]; [9],1.51e-05 ± 1.7e-07
KRHRKVLRDNIQG [H4 16-28 K R H Rcit Kme V L R D N I Q G],peptide microarray binding signal,"[1]; peptide region: H4 16-28, peptide modifications: H4R19cit H4K20me1, binder concentration: 50 nM",0.00693 ± 7.8e-05
same,peptide microarray binding signal,"[1]; peptide region: H4 16-28, peptide modifications: H4R19cit H4K20me1, binder concentration: 500 nM",0.00933 ± 0.00036
same,peptide microarray binding signal,"[2]; peptide region: H4 16-28, peptide modifications: H4R19cit H4K20me1, binder concentration: 10 nM",0.0107 ± 0.00018
same,peptide microarray binding signal,"[2]; peptide region: H4 16-28, peptide modifications: H4R19cit H4K20me1, binder concentration: 100 nM",0.0139 ± 0.00037
same,peptide microarray binding signal,[3]; [10],0.00145 ± 4.8e-05
same,peptide microarray binding signal,[3]; [11],0.002853 ± 2.4e-05
same,peptide microarray binding signal,[4]; [10],0.000785 ± 4.4e-05
same,peptide microarray binding signal,[4]; [11],0.002479 ± 2.2e-05
KRHRKVLRDNIQG [H4 16-28 K R H R K V L R D N I Q G],peptide microarray binding signal,"[1]; peptide region: H4 16-28, binder concentration: 500 nM",0.000238 ± 2.5e-06
same,peptide microarray binding signal,"[2]; peptide region: H4 16-28, binder concentration: 100 nM",0.000354 ± 4.1e-06
same,peptide microarray binding signal,[3]; [12],0.000132 ± 1.5e-06
same,peptide microarray binding signal,[4]; [12],6.04e-05 ± 2.7e-06
KGLGKGGAKRHRK [H4 8-19 K G L G K G G A K Rme2s H R K],peptide microarray binding signal,"[1]; peptide region: H4 8-19, peptide modifications: H4R17me2s, binder concentration: 50 nM",0.00464 ± 0.00023
same,peptide microarray binding signal,"[1]; peptide region: H4 8-19, peptide modifications: H4R17me2s, binder concentration: 500 nM",0.02 ± 0.00069
same,peptide microarray binding signal,"[2]; peptide region: H4 8-19, peptide modifications: H4R17me2s, binder concentration: 10 nM",0.00173 ± 7.2e-05
same,peptide microarray binding signal,"[2]; peptide region: H4 8-19, peptide modifications: H4R17me2s, binder concentration: 100 nM",0.00184 ± 0.00024
same,peptide microarray binding signal,[3]; [13],0.000132 ± 1.5e-06
same,peptide microarray binding signal,[3]; [14],0.000685 ± 7.2e-06
same,peptide microarray binding signal,[4]; [13],0.000861 ± 4.5e-05
same,peptide microarray binding signal,[4]; [14],0.000807 ± 1.5e-05
KGLGKGGAKRHRK [H4 8-19 K G L G Kac G G A K R H R K],peptide microarray binding signal,"[1]; peptide region: H4 8-19, peptide modifications: H4K12ac, binder concentration: 50 nM",0.00743 ± 0.00047
same,peptide microarray binding signal,"[1]; peptide region: H4 8-19, peptide modifications: H4K12ac, binder concentration: 500 nM",0.0289 ± 0.0017
same,peptide microarray binding signal,"[2]; peptide region: H4 8-19, peptide modifications: H4K12ac, binder concentration: 10 nM",0.00352 ± 0.00036
same,peptide microarray binding signal,"[2]; peptide region: H4 8-19, peptide modifications: H4K12ac, binder concentration: 100 nM",0.0073 ± 0.00023
same,peptide microarray binding signal,[3]; [15],0.000189 ± 2e-06
same,peptide microarray binding signal,[3]; [16],0.00302 ± 6.8e-05
same,peptide microarray binding signal,[4]; [15],0.0031 ± 4e-05
same,peptide microarray binding signal,[4]; [16],0.00283 ± 0.00018
KGLGKGGAKRHRK [H4 8-19 K G L G Kac G G A Kac R H R K],peptide microarray binding signal,"[1]; peptide region: H4 8-19, peptide modifications: H4K12ac H4K16ac, binder concentration: 50 nM",0.000188 ± 6.2e-06
same,peptide microarray binding signal,"[1]; peptide region: H4 8-19, peptide modifications: H4K12ac H4K16ac, binder concentration: 500 nM",0.000333 ± 1.3e-05
same,peptide microarray binding signal,"[2]; peptide region: H4 8-19, peptide modifications: H4K12ac H4K16ac, binder concentration: 10 nM",0.00215 ± 0.00035
same,peptide microarray binding signal,"[2]; peptide region: H4 8-19, peptide modifications: H4K12ac H4K16ac, binder concentration: 100 nM",0.000142 ± 1.7e-06
same,peptide microarray binding signal,[3]; [17],0
same,peptide microarray binding signal,[3]; [18],5.71e-05
same,peptide microarray binding signal,[4]; [17],0
same,peptide microarray binding signal,[4]; [18],0
KGLGKGGAKRHRK [H4 8-19 K G L G K G G A Kac Rcit H R K],peptide microarray binding signal,"[1]; peptide region: H4 8-19, peptide modifications: H4K16ac H4R17cit, binder concentration: 500 nM",0.000476 ± 1.3e-05
same,peptide microarray binding signal,"[2]; peptide region: H4 8-19, peptide modifications: H4K16ac H4R17cit, binder concentration: 100 nM",7.09e-05 ± 1.5e-06
same,peptide microarray binding signal,[3]; [19],3.78e-05 ± 4.3e-07
same,peptide microarray binding signal,[4]; [19],0
KRHRKVLRDNIQG [H4 16-28 K R H R Kme2 V L R D N I Q G],peptide microarray binding signal,"[1]; peptide region: H4 16-28, peptide modifications: H4K20me2, binder concentration: 500 nM",0
same,peptide microarray binding signal,"[2]; peptide region: H4 16-28, peptide modifications: H4K20me2, binder concentration: 100 nM",0.000142 ± 1.7e-06
same,peptide microarray binding signal,[3]; [20],5.66e-05 ± 1.1e-06
same,peptide microarray binding signal,[4]; [20],1.51e-05 ± 1.7e-07
KRHRKVLRDNIQG [H4 16-28 K R H Rcit Kme3 V L R D N I Q G],peptide microarray binding signal,"[1]; peptide region: H4 16-28, peptide modifications: H4R19cit H4K20me3, binder concentration: 50 nM",0.0068 ± 9.7e-05
same,peptide microarray binding signal,"[1]; peptide region: H4 16-28, peptide modifications: H4R19cit H4K20me3, binder concentration: 500 nM",0.00848 ± 0.0011
same,peptide microarray binding signal,"[2]; peptide region: H4 16-28, peptide modifications: H4R19cit H4K20me3, binder concentration: 10 nM",0.0124 ± 0.00084
same,peptide microarray binding signal,"[2]; peptide region: H4 16-28, peptide modifications: H4R19cit H4K20me3, binder concentration: 100 nM",0.018 ± 0.0027
same,peptide microarray binding signal,[3]; [21],0.00832 ± 0.0026
same,peptide microarray binding signal,[3]; [22],0.00514 ± 0.0003
same,peptide microarray binding signal,[4]; [21],0.0039 ± 0.0016
same,peptide microarray binding signal,[4]; [22],0.00369 ± 0.00012
KRHRKVLRDNIQG [H4 16-28 K R H Rcit K V L R D N I Q G],peptide microarray binding signal,"[1]; peptide region: H4 16-28, peptide modifications: H4R19cit, binder concentration: 500 nM",0.000476 ± 2.1e-05
same,peptide microarray binding signal,"[2]; peptide region: H4 16-28, peptide modifications: H4R19cit, binder concentration: 100 nM",0.000283 ± 5.7e-06
same,peptide microarray binding signal,[3]; [23],9.44e-05 ± 2.1e-06
same,peptide microarray binding signal,[4]; [23],3.02e-05 ± 3.4e-07
